Each structure is given as a SMILES string. Calls of active or inactive are those of the source. Rule for the calls: active = hit-call score of the fitted dose curve at least 0.9, where 1 is the maximum; inactive = score below 0.9.

As usually defined, the AC50 is the concentration at which the activity in the assay is half-maximal.

The assay is described as follows: BSK_hDFCGF_Proliferation: Cell Proliferation Assessment in the BioMAP Diversity Plus: hDFCGF Assay (AID 2283059).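 Note: curves fitted for both rise and fall of signal versus DMSO baseline.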 Conditions: primary human foreskin fibroblasts. Here is the method: BSK_hDFCGF is a cell-based, multiplexed-readout assay that uses foreskin fibroblast, a human skin primary cell, with measurements taken at 24 hours after chemical dosing in a 96-well plate.BSK_hDFCGF_Proliferation is an assay component measured in the BSK_hDFCGF assay. It measures […] related to cell proliferation using Sulforhodamine staining technology.Data from the assay component BSK_hDFCGF_Proliferation was analyzed into 1 assay endpoint. This assay endpoint, BSK_hDFCGF_Proliferation, was analyzed with bidirectional fitting relative to DMSO as the negative control and baseline of activity. Using a type of viability reporter, measures of total protein for gain or loss-of-signal activity can be used to understand the viability at the cellular-level. Furthermore, this assay endpoint can be referred to as a secondary readout, because this assay has produced multiple assay endpoints where this one serves a viability function. To generalize the intended target to other relatable targets, this assay endpoint is annotated to the cell cycle intended target family, where the subfamily is proliferation.
The levels of cell surface (or secreted, indicated by the prefix "s") biomarker endpoints were measured by ELISA. Overt cytotoxicity to cells in confluent adherent cultures (all systems other than the BT system) was assessed by measuring total protein levels using sulforhodamine B (SRB) staining in parallel cultures at the time of biomarker measurements, indicated as SRB endpoints. For proliferation assays for adherent cell types, individual cell types are cultured at sub-confluence and relative cell numbers quantified by SRB staining at time points optimized for each system (48 h: 3C and CASM3C systems; 72 h: BT and HDF3CGF systems; 96 h: SAg system). SRB was performed by staining cells with 0.1% SRB after fixation with 10% TCA and reading wells at 560 nm.Viability and proliferation of PBMC (T cells) was quantified by Alamar Blue reduction for the SAg and BT systems. For PBMC viability (referred to as PBMC Cytotoxicity within the assay endpoint names), cells were plated (75,000/well in a 96-well plate) and then chemical samples added for 1 h before addition of activators, SEB and TSST-1 (20 ng/mL final concentration each). Cells were incubated for 90 h. Then, Alamar Blue (20 uL/well) (Invitrogen, Cat DAL1100) was added for 6 h, and the plates were read with a fluorescence microplate reader at 546/580 nm (excitation/emission). For PBMC proliferation, cells were plated and activated as above but incubated for only 16 h prior to addition of Alamar Blue. Plates were read after 6 h.
`Clc1cc(Cl)c2c(c1)N=C1CCCCCN1C2`: the outcome was inactive.

On to `CCN(CC)C(=O)c1cc(S(=O)(=O)Cc2ccccc2)c(N2CCC(c3ccccc3)CC2)cc1N(CC)CCN(C)C`, for which the AC50 is 5.9 µM (active).

`CN(C)C(=O)C1(N2CCCCC2)CCN(CC[C@@]2(c3ccc(Cl)c(Cl)c3)CN(C(=O)c3ccccc3)CCO2)CC1`: the AC50 is 5.15 µM (active).

`O=C(O)Cn1c(=O)n(Cc2ccc(Br)cc2F)c(=O)c2ccc(Cl)cc21`: the outcome was inactive.

With `CCCCCCCCCCCC[N+](C)(C)C`, the AC50 was 8.97 µM (active).

With `CC1=CC(=O)/C(=C(/C)O)C(=O)O1`, the result was inactive.

`O=c1c(-c2ccc(O)cc2)coc2cc(O)cc(O)c12`: the concentration at half-maximal activity (AC50) was 11.7 µM (active).

`CCCCCCCC[Si](OCC)(OCC)OCC`: the AC50 is 28.3 µM (active).

On to `CCCCCCCCCC(=O)O`, for which the result was inactive.

For `Oc1ccccc1`, the result was inactive.

Turning to `CN1C(=O)N(c2ccccc2Br)Cc2cnc(Nc3ccc4c(c3)OCC(CO)O4)nc21` (stereo not given), the AC50 is 11.9 µM (active).

As to `O=c1[nH]sc2ccccc12`, the concentration at half-maximal activity (AC50) is 0.281 µM (active).

On to `O=C(Nc1ccc(Cl)cc1)Nc1ccc(Cl)c(Cl)c1`, for which the AC50 is 0.477 µM (active).

For `Cc1ncc(CO)c(CO)c1O`, the outcome was inactive.

Regarding `O=c1ccc2ccccc2o1`, the AC50 was 8.81 µM (active).

Take `CC(C)(O)c1ccc(CNC(=O)c2cccnc2Oc2ccc3nonc3c2)cc1`: the result was inactive.

Turning to `c1ccc(C[n+]2cccc3ccccc32)cc1`, the result was inactive.

Take `CN(C[C@@H](CC[N+]12CCC(C3CCCCC3)(CC1)CC2)c1ccc(Cl)c(Cl)c1)C(=O)c1cc(C(F)(F)F)cc(C(F)(F)F)c1`: the AC50 was 5.55 µM (active).

Take `COCC(C)OCC(C)OCC(C)O` (stereo not given): the result was inactive.

As for `CC1(C)NC(=O)N(c2ccc([N+](=O)[O-])c(C(F)(F)F)c2)C1=O`, the result was inactive.

As for `O=CCCCC=O`, the AC50 is 25.3 µM (active).

As for `Cc1cn([C@H]2C[C@H](N=[N+]=[N-])[C@@H](CO)O2)c(=O)[nH]c1=O`, the outcome was inactive.

In the case of `CC(=O)N1CCN(c2ccc(OC[C@H]3CO[C@](Cn4ccnc4)(c4ccc(Cl)cc4Cl)O3)cc2)CC1`, the AC50 was 20 µM (active).

Consider `OCCO`, for which the AC50 is 20.1 µM (active).

Consider `O=C1CCC(C2CCCCC2)CC1`, for which the AC50 is 19.5 µM (active).

In the case of `CC/C(=C(/CC)c1ccc(O)cc1)c1ccc(O)cc1`, the AC50 was 7.02 µM (active).

In the case of `COc1cc(C(=O)NC2CCN(C)CC2)ccc1Nc1ncc2c(n1)N(C1CCCC1)CC(F)(F)C(=O)N2C`, the AC50 is 4.95 µM (active).

Regarding `CCCOC(=O)c1cc(O)c(O)c(O)c1`, the AC50 is 8.01 µM (active).

Regarding `Cc1oc2c(NC(=O)c3c(Cl)cccc3Cl)cccc2c1C(C)(C)O`, the AC50 was 14.1 µM (active).

For `Cc1cccc2ccccc12`, the result was inactive.

As for `O=C=NCCCCCCN=C=O`, the result was inactive.

`Cc1occc1C(=O)Nc1ccc(C(=O)N2CCC(F)(F)/C(=C\C(=O)N3CCC(N4CCCCC4)CC3)c3ccccc32)cc1`: the result was inactive.

Take `Cc1ccc2oc(CN(Cc3ccccc3)C(=O)Nc3c(F)cc(F)cc3F)c(-c3ccc(Cl)cc3)c2c1`: the outcome was inactive.

Turning to `CCCCCCCCCCCO`, the AC50 was 20 µM (active).

`CCCCOC(=O)c1ccc(O)cc1`: the AC50 is 20 µM (active).

On to `CC(C)(C)c1csc(-c2cc3cc(OCc4ccccc4CC(=O)O)ccc3o2)n1`, for which the AC50 was 9.8 µM (active).

On to `O=C1O[C@H]([C@@H](O)CO)C(O)=C1O`, for which the result was inactive.

With `CCCC(=O)OCCC(C)C`, the result was inactive.

With `CCCCCCCCCCCCO`, the AC50 was 26.5 µM (active).

On to `CC(C)(C)c1cc(/C=C2\SC(N)=NC2=O)cc(C(C)(C)C)c1O`, for which the concentration at half-maximal activity (AC50) is 7.49 µM (active).

The values are drawn from PubChem BioAssay (EPA / NIEHS).
